The whole screen tested about 39,000 compounds, of which about 1,500 (3.8%) were called active. The sample as a whole holds a higher share of actives than the screen did.
The molecules below were run on HSkMC (human skeletal muscle cells) (assay: cytotoxicity call (relative viability < 0.9)). Details: 10 µM.

Compound | cytotoxicity call
CCS(=O)(=O)Nc1ccc2c(c1)C(=O)N(C)[C@H]1CC[C@@H](CC(=O)N[C@H]3CCN(Cc4ccccc4)C3)O[C@@H]1CO2 | inactive
C=C(/C=C/CNS(=O)(=O)c1ccc(C)cc1)[C@H](O)[C@H]1CCCN1S(=O)(=O)c1ccccc1[N+](=O)[O-] | inactive
N[C@@H](CC(=O)O)c1cccc([N+](=O)[O-])c1 | inactive
COc1ccc(S(=O)(=O)Nc2ccc3c(c2)CC(=O)N([C@@H](C)CO)C[C@@H](C)[C@@H](CN(C)Cc2ccncc2)O3)cc1 | inactive
O=C1CN(S(=O)(=O)Cc2ccccc2)C[C@@H]2[C@H](c3ccc(C#Cc4ccc(F)cc4)cc3)[C@@H](CO)N12 | inactive
CO[C@H]1CN(C)C(=O)c2cc(NC(=O)Nc3cccc(Cl)c3)ccc2OC[C@@H](C)N(C(=O)Nc2c(C)noc2C)C[C@H]1C | inactive
C[C@H]1CN([C@@H](C)CO)C(=O)Cc2cc(NC(=O)CCC(F)(F)F)ccc2O[C@H]1CN(C)S(=O)(=O)c1cccs1 | inactive
COc1ccc(NC(=O)Nc2ccc3c(c2)C(=O)N([C@@H](C)CO)C[C@@H](C)[C@@H](CN(C)Cc2ccc(C(F)(F)F)cc2)OCCCC[C@H](C)O3)cc1 | inactive
COc1ccc(-c2coc3cc(O)cc(OC)c3c2=O)cc1 | inactive
C[C@@H]1CN([C@@H](C)CO)C(=O)c2c(c3ccccc3n2C)-c2ccccc2CO[C@H]1CN(C)Cc1cccc(F)c1 | inactive
C[C@H](CO)N1C[C@H](C)[C@H](CN(C)CC2CCCCC2)Oc2ccc(NC(=O)Nc3ccc(F)cc3)cc2C1=O | inactive
Nc1ncn(C2OC(CO)C(O)C2O)c(=O)n1 (stereo not given) | inactive
CCN(CC)c1ccnc([C@H]2COCCN2)n1 | inactive
COc1ccc(C#Cc2ccc3c(c2)[C@]2(C(=O)N3)[C@H](C(=O)N3CCCCCCC3)[C@H]3C(=O)O[C@H](c4ccccc4)[C@H](c4ccccc4)N3[C@@H]2c2ccc(O)cc2)cc1 | inactive
CC(C)CC(NC(=O)C(C)NC(=O)CNC(=O)C(NC=O)C(C)C)C(=O)NC(C)C(=O)NC(C(=O)NC(C(=O)NC(C(=O)NC(Cc1c[nH]c2ccccc12)C(=O)NC(CC(C)C)C(=O)NC(Cc1c[nH]c2ccccc12)C(=O)NC(CC(C)C)C(=O)NC(Cc1c[nH]c2ccccc12)C(=O)NC(CC(C)C)C(=O)NC(Cc1c[nH]c2ccccc12)C(=O)NCCO)C(C)C)C(C)C)C(C)C (stereo not given) [GRAMICIDIN (gramicidin A shown) ] | active
